Several values for one entry are separate records, joined by “and”; a condition that tells them apart may be missing. Equal entries are not always repeated.
Tests used:
Format in all cases: functional
[1] = molecular target: Solute carrier family 2, facilitated glucose transporter member 1 (Homo sapiens) (UniProt P11166); assay: ST_JUDE_LEISH: Cytotoxicity at 2uM final concentration against transgenic Leishmania Mexicana promastigotes LmGLUT1 that are glucose transport deficient and complemented with the human glucose transporter GLUT1. Activity is measured by DNA content using SYBR green in vitro
[2] = molecular target: Hexose transporter 1 (Plasmodium falciparum) (UniProt O97467); assay: ST_JUDE_LEISH: Cytotoxicity at 2uM final concentration against transgenic Leishmania Mexicana promastigotes LmPfHT that are glucose transport deficient and complemented with the Plasmodium falciparum hexose transporter. Activity is measured by DNA content using SYBR green in vitro
[3] = molecular target: Glucose transporter (Leishmania mexicana) (UniProt O61059); assay: ST_JUDE_LEISH: Cytotoxicity at 2uM final concentration against transgenic Leishmania Mexicana promastigotes LmGT2 that are glucose transport deficient and complemented with the L. Mexicana glucose transporter 2. Activity is measured by DNA content using SYBR green in vitro

Sequence of Solute carrier family 2, facilitated glucose transporter member 1 (Homo sapiens) (P11166 whole entry): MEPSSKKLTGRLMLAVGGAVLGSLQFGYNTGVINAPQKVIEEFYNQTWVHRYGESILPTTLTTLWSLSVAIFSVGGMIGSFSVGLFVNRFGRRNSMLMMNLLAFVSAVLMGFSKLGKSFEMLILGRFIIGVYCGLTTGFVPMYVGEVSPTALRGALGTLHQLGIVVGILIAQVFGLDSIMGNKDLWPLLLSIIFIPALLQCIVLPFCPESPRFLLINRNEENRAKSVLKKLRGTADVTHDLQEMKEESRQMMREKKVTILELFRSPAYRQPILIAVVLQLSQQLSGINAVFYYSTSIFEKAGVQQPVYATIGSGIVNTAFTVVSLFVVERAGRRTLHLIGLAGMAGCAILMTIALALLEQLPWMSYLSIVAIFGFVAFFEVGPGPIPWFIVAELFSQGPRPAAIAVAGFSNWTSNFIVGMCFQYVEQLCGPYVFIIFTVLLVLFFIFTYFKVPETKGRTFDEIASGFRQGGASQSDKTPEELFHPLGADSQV

Row | Compound | inhibition [1] | inhibition [2] | inhibition [3]
1 | CC[C@H]1CN2CC[C@H]1C[C@H]2[C@H](O)c1ccnc2ccc(OC)cc12 | -0.16% | 0.87% | 0.32%
2 | Cc1c(C)c2c(c(C)c1O)CC[C@](C)(C(=O)N1CCC(CN3CCC(c4c[nH]c5ccccc45)CC3)CC1)O2 | 3.34% | 4.94% | 0.9%
3 | COc1cc(C=CC(=O)NC2CCC(CN3CCC(c4c[nH]c5ccccc45)CC3)CC2)cc(OC)c1 (stereo unspecified) | -1.01% | -2.18% | -3.65%
4 | Cc1ccc(CC(C)NCC(O)c2cccc(C(F)(F)F)c2)cc1 (stereo unspecified) | 1.64% and 2.89% | 4.33% and 0.46% | 1.68% and 0.49%
5 | CC[C@H]1CN2CC[C@@H]1C[C@H]2[C@H](O)c1cc(-c2ccccc2)nc2ccc(O)cc12 | 5.97% | 5.53% | 2.83%
6 | CC[C@H]1CN2CC[C@@H]1C[C@H]2[C@H](O)c1ccnc2ccc(Cl)cc12 | 2.97% | 3.95% | 3.25%
7 | Oc1ccccc1CNCC(O)c1cccc(C(F)(F)F)c1 (stereo unspecified) | -0.54% | -1.26% | -1.55%
8 | Cc1ccc(CC(C)NCC(O)c2cccc(Cl)c2)cc1F (stereo unspecified) | 9.84% | 9.76% | 9.69%
9 | COC(=O)C(C)(C)c1ccc(CC(C)NCC(O)c2cccc(C(F)(F)F)c2)cc1 (stereo unspecified) | 10.5% | 6.92% | 9.96%
10 | COC(=O)c1ccc(CC(C)NCC(O)c2cccc(Br)c2)cc1 (stereo unspecified) | -0.96% | -1.92% | 2.26%
11 | CCCCCCC(CC)c1cc(O)c2c(c1)OC(C)(C)c1ccncc1-2 (stereo unspecified) | 3.06% | 2.42% | -0.4%
12 | CC[C@H]1CN2CC[C@H]1C[C@H]2[C@H](O)c1cc(-c2ccc(OC(F)(F)F)cc2)nc2ccc(OC)cc12 | 4.51% | 2.38% | 3.6%
13 | CC(=O)Nc1ccc2[nH]cc(C3CCN(CC4CCN(C(=O)/C=C/c5ccc(Cl)c(Cl)c5)CC4)CC3)c2c1 | 0.82% | -0.9% | 3.23%
14 | O=C(/C=C/c1ccc(Cl)c(Cl)c1)N1CCC(CN2CCC(c3c(-c4ccccc4)[nH]c4ccccc34)CC2)CC1 | -1.32% | 1.74% | 0.62%
15 | CN(C)c1cccc(CCNCCc2c[nH]c3ccc(Cl)cc23)c1 | -1.51% | 4.45% | 1.58%
16 | Cc1cccc(C(=O)Nc2ccnc(N(C)C3CCN(CC(C)C)CC3)c2)c1 | -0.27% | 0.85% | 0%
17 | CN1CC=C(c2c[nH]c3ccc(OC(=O)c4ccccc4)cc23)C1 | 0.69% | 0.43% | 1%
18 | S=C(NCCc1ccc(Cl)cc1)N1CCC(CN2CCC(c3c[nH]c4ccccc34)CC2)CC1 | 3.04% | 1.73% | 1.67%
19 | COc1ccc(C(=O)C2CC2CN2CC=C(c3c(C)[nH]c4ccccc34)CC2)cc1 (stereo unspecified) | -1.12% | 2.52% | 3.3%

Row | Compound | inhibition [1] | inhibition [2] | inhibition [3]
20 | CC[C@H]1CN2CC[C@@H]1C[C@H]2[C@H](O)c1cc(N2CCSCC2)nc2ccc(OC)cc12 | 3.55% | 3.67% | -0.01%
21 | CC(=O)C1(c2ccccc2)CCN(CCC2(c3ccc(Cl)c(Cl)c3)CN(C(=O)Nc3cc(F)cc(F)c3)CCO2)CC1 (stereo unspecified) | 2.31% | 2.4% | -0.62%
22 | O=C(/C=C/c1ccccc1O)NC1CCC(CN2CCC(c3c[nH]c4ccccc34)CC2)CC1 (stereo unspecified) | -0.75% and -1.89% | 0.85% and 0.08% | -1.86% and -3.26%
23 | COC(=O)c1ccc(CC(C)NCC(O)c2cccc(C(F)(F)F)c2)c(OC)c1 (stereo unspecified) | 6.43% | 5.12% | 5.25%
24 | Cc1[nH]c2ccc(O)cc2c1C1CCN(CC2CCC(NC(=O)/C=C/c3ccc(Cl)c(Cl)c3)CC2)CC1 (stereo unspecified) | 0.37% | 0.95% | 0.57%
25 | c1ccc(C(OCCC2CCN(Cc3cccnc3)CC2)c2ccccc2)cc1 | 0.62% | 0.06% | 0.26%
26 | Oc1ccc2[nH]cc(C3=CCN(Cc4ccccc4)CC3)c2c1 | 11.2% | 10.5% | 10.4%
27 | CC(Cc1ccc(OCc2ccc(CCN(C)C)cc2)cc1)NCCc1cccc(Cl)c1 (stereo unspecified) | 1.8% | 0.77% | -2.69%
28 | O=C(/C=C/c1ccc(Cl)c(Cl)c1)NCCC1CCC(N2CCC(c3c[nH]c4ccc(O)cc34)CC2)CC1 (stereo unspecified) | 0.48% | 3.87% | 1.36%
29 | CC(Cc1ccc(OCCCCOc2ccccc2)cc1)NCCCN1CCOCC1 (stereo unspecified) | -1.24% | 2.33% | -0.25%
30 | COc1ccc(C=CC(=O)N2CCC(CN3CCC(c4c[nH]c5ccccc45)CC3)CC2)cc1OC | 1.11% | 0.91% | -0.06%
31 | S=C(NCC1CCCCC1)NC1CCC(CN2CCC(c3c[nH]c4ccccc34)CC2)CC1 (stereo unspecified) | 1.87% | 3.66% | 0.26%
32 | CCOC(=O)c1c(CN2CCN(C)CC2)n(Cc2ccccc2)c2cc(Br)c(O)cc12 | 17.4% | 16.7% | 12.7%
33 | O=C(/C=C/c1ccc(Cl)c(Cl)c1)N1CCC(CN2CCC(c3c(-c4ccc(F)cc4)[nH]c4ccccc34)CC2)CC1 | 0.15% | -1.9% | -4.69%
34 | CC(Cc1ccc(S(=O)(=O)N(C(C)C)C(C)C)cc1)NCC(O)c1cccc(C(F)(F)F)c1 (stereo unspecified) | -0.77% | 2.53% | 1.68%
35 | COc1cccc(CN2CCC(CCOC(c3ccccc3)c3ccc(Cl)cc3)CC2)c1O (stereo unspecified) | 26.2% | 26.5% | 12.5%
36 | CCC(C)(C)NC(C)C(O)c1ccc(C(F)(F)F)cc1 (stereo unspecified) | -0.19% | 0.51% | -0.15%
37 | CO[C@@H]1C[C@@H](C(=O)Nc2ccccc2)N(c2ccc(C#N)c3ccccc23)C1 | 4.31% | 5.45% | 3.78%
38 | COc1cccc(C2(C)CCN(CCCCNC(=O)c3ccc(NC(=O)c4ccc(Cl)cc4)cc3)CC2)c1 | -1.81% | -1.78% | -3.4%

Row | Compound | inhibition [1] | inhibition [2] | inhibition [3]
39 | O=C(c1cc(C(=O)NCc2ccc(Cl)cc2)c(=O)n(Cc2ccc(Cl)cc2)c1)c1cc(F)ccc1O | 2.53% | 1.86% | 1.19%
40 | CN1C(=O)[C@H](NC(=O)[C@@H](Cc2ccccc2)NC(=S)Nc2ccccc2)N=C(c2ccccc2)c2ccccc21 | 1.25% | 0.57% | 1.74%
41 | CN1CC=C(c2c[nH]c3ccc(C(=O)c4nccs4)cc23)CC1 | -1.82% | -1.47% | -1.62%
42 | CC(=O)Nc1ccc(CN2CCC(N(C)c3ccc(NC(=O)c4cccc(C)c4)cc3)CC2)cc1 | 8.7% | 10.9% | 9.57%
43 | Oc1ccc(CN2CCN(CCOC(c3ccccc3)c3ccc(Cl)cc3)CC2)cc1Cl (stereo unspecified) | 5.8% | 1.85% | -3.12%
44 | O=C(/C=C/c1ccc(Cl)c(Cl)c1)NCCC1CCC(N2CCC(c3c[nH]c4ccccc34)CC2)CC1 (stereo unspecified) | 6.03% | 7.76% | 4.25%
45 | CC(=O)Nc1ccc(CN2CCC(N(C)c3cc(NC(=O)c4cccc(F)c4)ccn3)CC2)cc1 | -0.4% | -0.05% | 0.23%
46 | CC1=CC(=O)[C@@H](O)[C@]2(C)[C@H]3[C@@]4(O)OC[C@@]35[C@@H](C[C@@H]12)OC(=O)C[C@H]5[C@@H](C)[C@H]4O | 7.27% | 2.51% | 0.79%
47 | CC(C)CNCc1cccc(-c2ccc(CN(C(=O)NC3CCCCC3)C3CCN(Cc4ccccc4)CC3)cc2)c1 | 4.72% | 5.99% | 5.84%
48 | O=C(c1ccccc1)C1CC1CN1CC=C(c2c[nH]c3ccccc23)CC1 (stereo unspecified) | 2.08% | 0.92% | 8.35%
49 | O=C(/C=C/c1ccc(Cl)c(Cl)c1)N1CCC2CC(N3CCC(c4c[nH]c5ccccc45)CC3)CCC2C1 (stereo unspecified) | 3.41% | -0.87% | 0.24%
50 | CC[C@H]1CN2CC[C@@H]1C[C@H]2[C@H](O)c1cc(-c2cc(Cl)cc(Cl)c2)nc2ccc(OC)cc12 | 2.83% | 2.24% | 1%
51 | C1=C(c2c[nH]c3ccccc23)CCN(Cc2ccccc2)C1 | 1.51% | 0.32% | -0.23%
52 | CN(c1cc(NC(=O)c2ccc(F)cc2)ccn1)C1CCN(Cc2ccc(C#N)cc2)CC1 | 2.42% | 2.29% | 4.46%
53 | CSc1ccc(C[C@@H](C)NC[C@H](O)c2cccc(Cl)c2)cc1 | 2.36% | 1.34% | 2.94%
54 | O=C(c1cccs1)N(Cc1cccc(-c2ccc(CNC3CCCC3)cc2)c1)C1CCN(Cc2ccccc2)CC1 | 10.1% | 10% | 9.21%
55 | COc1ccc(CN2CCN(CCOC(c3ccc(F)cc3)c3ccc(F)cc3)CC2)c(O)c1 | 6.6% | 3.26% | 2.85%
56 | COc1cccc(C2(NC[C@@H](O)[C@H](Cc3ccccc3)NC(=O)c3ccccc3)CCCCC2)c1 | 0.07% | -1.37% | -4.56%
57 | CC(NC(C)(C)C)C(O)c1ccc(Cl)c(C(F)(F)F)c1 (stereo unspecified) | 1.86% | 0.38% | 1.11%

From ChEMBL document CHEMBL3433997, “St. Jude Leishmania screening dataset” (2016)
